# Experimental data as given in PubChem BioAssay (Tox21).
# Values joined by “and” are separate entries in the source; they are usually repeats but may differ in a detail not shown here. Equal values may be shown once. Active and inactive are the calls of the source. A call without a number means that no potency is given here. Calls come from the whole dose curve; as a rule, active = well fitted curve in the direction sought with a large enough effect in the repeat runs; inconclusive = weak or mixed curves; inactive = flat fitted curve, though single readings scatter.
# Assay: qHTS assay to test for compound auto fluorescence at 460 nm (blue) in HEK293 cells (AID 720678)
# Conditions: blue autofluorescence 405/460 nm; series mostly up to 91.3 µM
# Procedure, shortened: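 Intrinsic compound fluorescence is recorded in live HEK293 cultures after overnight incubation at 37C, 5% CO2, using excitation 405 nm and emission 460 nm. Values are referenced to triamterene.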
# Potency is the fitted concentration of half-maximal effect; tags give direction and shape of the fitted curve or compound fluorescence and quenching.
row,SMILES,Potency
1,Cc1ccccc1Cl,inactive
2,CCCCCCC(=O)O,inactive
3,COc1ccccc1[N+](=O)[O-],inactive
4,Cc1ccccc1C=O,inactive
5,Nc1cccc(C(F)(F)F)c1,inactive
6,CCCOC(=O)NCCCN(C)C,inactive
7,COc1ccc(N)c(OC)c1,inactive
8,Nc1nc(N)c2nc(-c3ccccc3)c(N)nc2n1,14.1 µM [fluorescent] (active) and 31.6 µM [fluorescent] (active) and 35.5 µM [fluorescent] (active)
9,Cc1ccc(Cl)cc1,inactive
10,CC/C=C(\C(=O)N[C@@H]1C(=O)N2C(C(=O)OCOC(=O)C(C)(C)C)=C(COC(N)=O)CS[C@H]12)c1csc(N)n1,inactive
11,CC(C)=CCC/C(C)=C/C=O,inactive
12,Cc1nnc(NS(=O)(=O)c2ccc(N)cc2)s1,inactive
13,CC(=O)OCc1ccc2c(c1)OCO2,inactive
14,NC(=O)NC(N)=O,inactive
15,CC(=O)c1nccs1,inactive
16,OCc1ccc(Cl)cc1Cl,inactive
17,CC1(C)C(=O)N(Cl)C(=O)N1Cl,inactive
18,CCc1cccc(CC)c1N,inactive
19,O=C(O)Cc1c[nH]c2ccccc12,inactive

row,SMILES,Potency
1,NC(=O)c1ncn([C@@H]2O[C@H](CO)[C@@H](O)[C@H]2O)n1,inactive
2,CCCN(CCC)C(=O)SCC,inactive
3,CCOC(=O)CC(=O)OCC,inactive
4,CCCCCCCCCCCCCC(=O)O,inactive
5,CCCCCCCC(=O)O,inactive
6,O=C(c1ccccc1)c1ccc(O)c(O)c1O,inactive
7,O=[N+]([O-])c1ccccc1C(F)(F)F,inactive
8,COc1ccc([C@@H]2CC(=O)c3c(O)cc(O[C@@H]4O[C@H](CO[C@@H]5O[C@@H](C)[C@H](O)[C@@H](O)[C@H]5O)[C@@H](O)[C@H](O)[C@H]4O)cc3O2)cc1OC,inactive
9,CC(=O)OC(C)(C)C1CC=C(C)CC1 (stereo not drawn),inactive
10,Cc1ccc(C(C)C)cc1,inactive
11,c1cnc2c(c1)ccc1cccnc12,inactive
12,Cc1cc(CC(=O)O)n(C)c1C(=O)c1ccc(Cl)cc1,inactive
13,C[Si](C)(C)N[Si](C)(C)C,inactive
14,OC[C@H]1O[C@@H](Oc2ccc(O)cc2)[C@H](O)[C@@H](O)[C@@H]1O,inactive
15,CCCCCCCCC(=O)O,inactive
16,CCn1cc(C(=O)O)c(=O)c2cc3c(cc21)OCO3,inactive
17,Cc1cc(C)cc(O)c1,inactive
18,Cc1ccc([N+](=O)[O-])cc1N,inactive
19,CC(C)(C)NC[C@H](O)COc1nsnc1N1CCOCC1,inactive
